TWEAK-Fn14 inh: inhibitors of TWEAK-Fn14 signaling, primary screen, luciferase reporter cells, uHTS. TWEAK-stimulated Fn14 reporter cells, luciferase luminescence, 8 h. inhibition, % at 10 µM. hit rate 2% among 360,000. AID 1159606, 2016; in the data active = inhibition above about 50%
PAX8 inh HTS: inhibitors of PAX8-driven TPO luciferase reporter, primary screen, RMG-I cells, single concentration | SteadyGlo, 24 h | hit rate 1.2% among 360,000 | inhibition, % at 12.6 µM;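 active = mean replicate inhibition at least 60% with every replicate also reaching 60%; inconclusive = only one of the two criteria is met; inactive = mean below 60% and not all replicates reaching 60%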;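 also: luciferase light reporting Pax8 driven TPO promoter activity; plate controls were median of neutral control wells for no effect and mitoxantrone controls for full effect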
EWS-Fli inh: EWS/Fli-driven NR0B1 reporter inhibitors, primary screen, A673 cells, NR0B1 luciferase, luminescence, MLPCN library; viability-normalised; inhibition, % at 12.6 µM; hit rate 0.67% among 350,000; AID 651661, 2012;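 active = mean inhibition of at least 50% after viability correction, with every replicate also passing that limit; inconclusive = mean reaches 50% but only one of two replicates passes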;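 also: firefly luciferase signal divided by Alamar Blue viability fluorescence both relative to DMSO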
TROY signal inh: inhibitors of TROY-driven NF-kB signaling, primary screen, Q293 LMP1-TROYcd cells, NF-kB luciferase, uHTS. Q293 LMP1-TROYcd NF-kB luciferase reporter, 4 h. inhibition, % at 10 µM. hit rate 0.98% among 360,000. AID 1347056, 2019;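 active = compounds whose plate-normalised and pattern-corrected inhibition of the luciferase reporter signal at the single screening dose is 50% or more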
EBV LMP1 NFkB: EBV LMP1-driven NF-kappaB luciferase reporter inhibitors, primary screen, cell-based, luminescence, single point | inhibition, % at 12.5 µM | LMP1-induced NF-kappaB luciferase reporter cells | AID 504558, 2011 | hit rate 0.69% among 350,000; in the data active = inhibition above about 41%; inconclusive = no clear call, values can overlap the other calls;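 also: 0% = neutral control wells and 100% = reference inhibitor control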
LGR2 antag: inhibitors of bursicon-induced LGR2 CRE-luciferase signal, primary screen, cell-based, HEK293, CRE-luciferase reporter, bursicon stimulation | Drosophila bursicon receptor LGR2 (rickets) | bursicon-stimulated, 4 h | inhibition, % at 9.99 µM | hit rate 0.35% among 380,000 | AID 720647, 2013;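 active = drop in luminescence signal, shown as inhibition above about 50% in the replicate tests, limit read from the data, passing the limit was not always enough; inconclusive = probably only some replicates passing the limit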;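 also: agonist challenge used bursicon conditioned medium at about half maximal strength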
DNA binder FP: DNA binders by acridine orange displacement, dose response, counter-screen for EWS/Fli inhibitor project, biochemical, fluorescence polarization, cherry-pick; shares compounds with EWS-Fli inh; AC35, µM (highest dose often 68 µM), for the others: top-dose activity change, negative = DNA binding; hit rate 2% among 640; salmon sperm DNA acridine orange fluorescence polarization;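 active = fitted curve reaches a 35% signal fall AC35 below twice the sample's top valid tested dose, actives reach about 48 µM in these data; inactive = the rest, including activity in the rising direction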;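 also: lower polarization ratio signals compound binding to DNA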
* = called active by the depositor; u = inconclusive; x = no result shown. In the library only some 3.1% were active in any assay of this set; here they are far more common.

SMILES | TWEAK-Fn14 inh | PAX8 inh HTS | EWS-Fli inh | TROY signal inh | EBV LMP1 NFkB | LGR2 antag | DNA binder FP
O=C(C[C@H]1C[C@H]2c3cc(NS(=O)(=O)c4ccc(F)cc4)ccc3O[C@H]2[C@H](CO)O1)NCc1ccc(Oc2ccccc2)cc1 | x | 99* | 54* | x | x | 22 | 6%
O=c1c2ccccc2nc(/C=C/c2cc(Br)ccc2O)n1CCCO | 69* | 42 | 53* | 12 | -13 | 26 | 2%
COc1ccccc1C(CCNCc1ccc(N(C)C)cc1)c1ccc(OC(C)C)cc1 (stereo not drawn) | -14 | 38 | 60* | 7 | -24 | 36 | 5%
Nc1nc(=S)c2[nH]cnc2[nH]1 | 25 | 94* | 61* | -11 | 85* | -16 | 3%
Nc1ccc(-c2cc3ccccc3oc2=O)cc1 | 82* | 9 | 79* | 60* | 58* | 3 | -11%
COC(=O)C[C@@H]1CC[C@@H]2[C@H](COc3ccc(NC(=O)c4cccc(Cl)c4)cc3C(=O)N2C)O1 | x | -20 | 69* | x | x | 26 | -7%
Cc1csc(SCC(=O)c2cc(C)n(Cc3cccs3)c2C)n1 | -11 | x | x | 12 | u | x | x
COc1cc(C(=O)N2CCC(N3CCN(C)CC3)CC2)ccc1Nc1ncc2c(n1)N(C)c1ccccc1C(=O)N2C | x | -105 | 59* | x | x | -24 | -4%
COc1ccc(/C=N/Nc2ccccn2)c(OC)c1OC | -42 | -152 | -74 | -14 | -1 | -29 | x
COc1ccc(C(=O)Nc2ccc(N3CCN(C)CC3)cc2)cc1 | 14 | -125 | -96 | -42 | -24 | -19 | x
O=C(NCc1ccccc1F)C1CCN(C(=O)Nc2ccc(F)cc2)CC1 | 99* | 4 | x | -17 | 3 | 10 | x
Cc1cc(NC(=O)c2cc(-c3ccccc3C)nc3ccccc23)no1 | 26 | 19 | 12 | -8 | -2 | -3 | x
C=C1C(=O)[C@@]23[C@H](O)C[C@@H]4C(C)(C)CC[C@H](O)[C@@]4(C)[C@@H]2CC[C@@H]1[C@H]3O | 95* | 112* | 60* | 28 | 94* | 59* | -9%
CN(C)c1ccc(N=Nc2nc3ccccc3n2C)cc1 | 104* | 90* | 86* | 90* | 57* | 103* | -3%
C[C@@H]1CCCCO[C@H](CN(C)S(=O)(=O)c2ccc(Cl)cc2)[C@H](C)CN([C@H](C)CO)C(=O)c2cc(NS(=O)(=O)c3ccc(Cl)cc3)ccc2O1 | x | 51 | 7 | x | x | 13 | x
CC(=O)N[C@H]1CC[C@H](CC(=O)NCc2ccc(Cl)cc2)O[C@H]1CO | x | -5 | 2 | x | x | -14 | x
CC(C)C#Cc1ccc2c(c1)O[C@H](CN(C)Cc1ccccc1)[C@H](C)CN([C@H](C)CO)S2(=O)=O | x | x | 18 | x | x | 0 | x
COc1ccc(NC(=O)N2CCCCN3[C@H](CO)[C@H](c4ccc(C#CCC(C)C)cc4)[C@H]3C2)cc1 | x | 31 | 73* | x | x | 3 | -2%
COCCNC(=O)[C@H]1[C@H](CO)[C@H]2Cn3c(ccc(-c4ccccc4F)c3=O)[C@H]2N1C(=O)C1CC1 | x | x | -5 | x | x | -3 | x
COc1ccc(Nc2ncnc3ccc(Br)cc23)cc1OC | 6 | x | x | 7 | 14 | x | x
COc1ccc(C2=NNC(=Nc3cc(S(=O)(=O)N(C)C)ccc3C)SC2)c(OC)c1 | 30 | 103* | 52* | 14 | -3 | -6 | -19%
COC(=O)COc1ccc(-c2nccc(-c3ccccn3)n2)cc1 | 61* | 4 | 54* | 9 | 20 | -22 | 4%
CC(C)CC#Cc1cnc2c(c1)C(=O)N([C@H](C)CO)C[C@H](C)[C@@H](CN(C)C(=O)c1ccc(F)cc1)O2 | x | x | 6 | x | x | -5 | x
